RE007 growth inh: qHTS Assay for Inhibitors of the HIV-1 protein Vpr | S. pombe RE007 Vpr strain, BacTiter-Glo ATP luminescence, 24 h | Potency, µM (doses to about 92.2 µM), most hits filed as inhibitors | actives 0.21% (n = 360,000) | AID 651644, 2012; active = well fitted falling curve with a large enough effect; inconclusive = small, poorly fitted or top-dose-only effect; inactive = no such curve, though single readings can be large or run the other way; also: nearly all actives have a fitted effect of over 50% in size
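Fission yeast strain RE007, carrying one chromosomally integrated HIV-1 vpr copy, was seeded at OD 0.01 in PMG+AL medium with 23 nL pinned compound. After 24 h at 30 °C and 99% humidity, viability was read by BacTiter-Glo luminescence.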
HCMV antiviral: qHTS Assay for inhibitors of the human cytomegalovirus (HCMV); activity change, negative = inhibition, % at 57.5 µM; actives 4.5% (n = 410,000); HFF cells, HCMV-luciferase reporter, 72 h; stronger effect = lower value; in the data active = activity change below about -60%; inconclusive = no clear call, values can overlap the other calls; inactive = above about -39%
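Two compound doses tested in HFFs infected with HCMV-luciferase, MOI 1 PFU/cell, 72 h at 37C. Lysate luminescence read with OneGlo; data normalized against buffer-only and 10uM Salinomycin inhibitor controls.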
Sm TGR block: qHTS Assay for the Inhibitors of Schistosoma Mansoni Peroxiredoxins; Schistosoma mansoni thioredoxin glutathione reductase (TGR), Q962Y6; purified TGR, DTNB reduction, TNB absorbance 405 nm; Potency, µM (highest dose often 114 µM), actives largely listed as inhibitors; actives 3% (n = 360,000); also: nearly all actives have a fitted effect of over 60% in size
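First, TGR (20 nM dispensed) and NADPH were mixed with compound. Second, a 15 min room-temperature incubation followed. Third, further NADPH and then DTNB were added to start the reaction. Finally, TNB absorbance was monitored kinetically.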
Tb PYK inh: qHTS of Trypanosoma Brucei Inhibitors; TbPYK enzyme, Kinase-Glo Plus ATP luminescence, 45 min; AID 624173, 2012; actives 0.12% (n = 410,000); pyruvate kinase (Trypanosoma brucei), Q57TT1; Potency, µM (doses to about 76.8 µM), most hits filed as inhibitors; also: nearly all actives have a fitted effect of over 50% in size
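T. brucei PYK with substrate was exposed to pin-transferred compounds across a concentration series, then started with 130 uM ADP (final). After 45 min at room temperature, Kinase-Glo Plus luminescence was read, normalized and curve-fitted.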
FMDV inh: High Throughput Screening for Foot and Mouth Disease Virus Antivirals; Potency, µM (series often up to 57.9 µM), most hits filed as inhibitors; actives 1.2% (n = 410,000); FMDV antiviral cell-based qHTS; calls by dose curve; tested in HEK293T cells; also: read-out not given here; nearly all actives have a fitted effect of over 45% in size
Giardia FBPA inh: qHTS Assay for Inhibitors of Fructose-1,6-bisphosphate Aldolase from Giardia Lamblia; A8B2U2; purified Giardia FBPA; Potency, µM (doses to about 59.6 µM), most hits filed as inhibitors; actives 0.71% (n = 290,000); AID 2451, 2010; also: nearly all actives have a fitted effect of over 55% in size
Target sequence (A8B2U2 whole entry, looked up): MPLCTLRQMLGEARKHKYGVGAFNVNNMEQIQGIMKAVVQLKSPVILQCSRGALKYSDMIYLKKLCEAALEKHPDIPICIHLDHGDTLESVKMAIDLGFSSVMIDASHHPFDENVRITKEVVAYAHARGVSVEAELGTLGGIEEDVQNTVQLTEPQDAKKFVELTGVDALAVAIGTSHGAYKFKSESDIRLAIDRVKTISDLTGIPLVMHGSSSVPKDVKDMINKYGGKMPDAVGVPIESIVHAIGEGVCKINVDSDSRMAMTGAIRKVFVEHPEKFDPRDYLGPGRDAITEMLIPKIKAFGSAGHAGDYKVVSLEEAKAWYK
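40 nM FBPA preincubated 10 min at RT with compound (up to 57.5 uM final), then substrate plus GAPDH/TPI/NAD/arsenate coupling and diaphorase/resazurin added. Fluorescence read after 20 min at RT, 525/598 nm.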
A number is an active result. Most compounds without a hit are left out; they make up all but 7.7% or so of the library. Unless noted, calls follow the shape of the dose curve; as a rule, active = well fitted curve in the direction sought with a large enough effect; inconclusive = small, poorly fitted or top-dose-only effect, or another doubt; inactive = no such curve, though single readings can be large; an effect the other way counts as inactive or inconclusive.

CCC(C)(C#CCN1CCCCC1)OCCC#N (stereo unspecified) was read as RE007 growth inh inactive, HCMV antiviral inactive, Sm TGR block 40µM, Tb PYK inh inactive, FMDV inh inactive and Giardia FBPA inh inactive.
Screening CCOC(=O)c1sc(NC(=O)CSc2n[nH]c(CC(C)C)n2)nc1C returned RE007 growth inh inactive, HCMV antiviral -62, Sm TGR block inactive, Tb PYK inh inactive, FMDV inh inactive and Giardia FBPA inh inactive.
CCCc1nc2c(sc3nc4c(cc32)COC(C)(C)C4)c(=O)n1Cc1ccco1 was read as RE007 growth inh inactive, HCMV antiviral inactive, Sm TGR block 35.5µM, Tb PYK inh inactive and Giardia FBPA inh inactive.
For C=CCNc1nc(S(=O)Cc2ccc(C)cc2)nc2c1CCCC2 (stereo unspecified) the results were RE007 growth inh inactive, HCMV antiviral -98.3, Sm TGR block inconclusive, Tb PYK inh inactive, FMDV inh inactive and Giardia FBPA inh inactive.
O=C(Cc1nc(=O)c2ccccc2s1)Nc1ccccc1 was read as RE007 growth inh inactive, HCMV antiviral -106, Sm TGR block inactive, Tb PYK inh inactive, FMDV inh inactive and Giardia FBPA inh inactive.
CCOc1ccccc1NC(=O)Cn1c(=O)n(CCC(=O)NCc2ccc3c(c2)OCO3)c(=O)c2ccccc21 was read as HCMV antiviral inactive, Sm TGR block inactive, Tb PYK inh inactive and FMDV inh inactive.
Screening COc1ccc(CNCc2c(C(=O)O)c(C)n(Cc3ccc(Cl)cc3)c2C)c(OC)c1 returned HCMV antiviral inactive, Sm TGR block inactive, Tb PYK inh inactive and FMDV inh inactive.
COc1ccc(CCNC(=O)c2noc(C)c2[N+](=O)[O-])cc1OC was read as RE007 growth inh inactive, HCMV antiviral inactive, Sm TGR block 35.5µM, Tb PYK inh inactive, FMDV inh inactive and Giardia FBPA inh inactive.
O=C(NCc1n[nH]c(=S)n1-c1cccc(Cl)c1)c1cccs1 was read as RE007 growth inh inactive, HCMV antiviral inactive, Sm TGR block inactive, Tb PYK inh inconclusive, FMDV inh inactive and Giardia FBPA inh inactive.
Screening CCOc1ccc(OCC)c(C2C(C#N)=C(N)N(c3cccnc3)C3=C2C(=O)CC(C)(C)C3)c1 (stereo unspecified) returned RE007 growth inh inactive, HCMV antiviral inactive, Sm TGR block 22.4µM, Tb PYK inh inactive, FMDV inh inactive and Giardia FBPA inh inactive.
For CCOC(=O)c1c(NC(=O)C(C)Sc2cn(CCNC(=O)c3ccc(OC)c(OC)c3)c3ccccc23)sc2c1CCC2 (stereo unspecified) the results were HCMV antiviral -108, Sm TGR block inactive, Tb PYK inh inactive and FMDV inh inactive.
Screening O=C(Nc1cccnc1)c1cn(-c2ccccc2)nc1-c1cccs1 returned RE007 growth inh inactive, HCMV antiviral inactive, Sm TGR block inactive, Tb PYK inh inactive and Giardia FBPA inh inactive.
`COc1ccccc1C1C(C#N)=C(N)Oc2cc(C)n(Cc3ccccn3)c(=O)c21` (stereo unspecified) gave RE007 growth inh inactive, HCMV antiviral inactive, Sm TGR block 35µM, Tb PYK inh inactive, FMDV inh inactive and Giardia FBPA inh inconclusive.
`COc1ccc(N2CCN(S(=O)(=O)CCNC(=O)c3ccc(OC(C)C)cc3)CC2)cc1` gave HCMV antiviral inactive, Sm TGR block inactive, Tb PYK inh inactive and FMDV inh inactive.
For C[C@H](CO)N1C[C@H](C)[C@H](CN(C)S(=O)(=O)c2cccs2)Oc2ncc(Br)cc2C1=O the results were HCMV antiviral inactive.
`COc1ccc(S(=O)Cc2ccc(C(=O)NCc3cccc(OC)c3)o2)cc1` (stereo unspecified) gave RE007 growth inh inactive, HCMV antiviral inactive, Sm TGR block 25µM, Tb PYK inh inactive and FMDV inh inactive.
Screening CNc1nc2cnc(Nc3cccc(OC)c3)cc2n1Cc1ccc(OC)c(OC)c1 returned HCMV antiviral inactive.
COc1ccc2c3c(n(C)c2c1)[C@H](CO)N(C(=O)c1ccccn1)CC31CCN(C(=O)Cc2ccccc2)CC1 was read as HCMV antiviral inactive.
Screening COc1cc(Nc2ccc(S(N)(=O)=O)cc2)c([N+](=O)[O-])nc1[N+](=O)[O-] returned RE007 growth inh inactive, HCMV antiviral inactive, Sm TGR block 20µM, Tb PYK inh inactive, FMDV inh inactive and Giardia FBPA inh inactive.
Screening O=c1[nH]c(SCc2ccc(Br)cc2)nc2c1CCCC2 returned HCMV antiviral inactive, Sm TGR block inactive, Tb PYK inh inactive and FMDV inh inactive.
`Cc1ccc(NCC(=O)c2ccc(C)cc2)cc1` gave RE007 growth inh inactive, HCMV antiviral inactive, Sm TGR block inactive, Tb PYK inh inactive, FMDV inh inactive and Giardia FBPA inh inactive.
For COc1cc(/C=N/N=C(N)N)ccc1OCc1ccccc1Cl the results were RE007 growth inh inactive, HCMV antiviral -100, Sm TGR block inactive, Tb PYK inh inactive, FMDV inh inactive and Giardia FBPA inh inactive.
`CCC1CN(C(=O)N2CCC(C(=O)NCCc3ccccc3OC)CC2)c2ccccc2O1` (stereo unspecified) gave RE007 growth inh inactive, HCMV antiviral active, Sm TGR block inactive, Tb PYK inh inactive and FMDV inh inactive.
`CN1/C(=C\C=C\C2=[N+](C)c3ccc4ccccc4c3C2(C)C)C(C)(C)c2ccccc21` gave Sm TGR block inactive.
For Oc1ccccc1Cl the results were RE007 growth inh inactive, HCMV antiviral inactive, Tb PYK inh inactive and FMDV inh inactive.
CC(C)CCNC(=O)C(CC(C)C)NC(=O)C1OC1C(=O)O (stereo unspecified) was read as Giardia FBPA inh inactive.
`Cc1c(-c2nsc(NC(=O)c3ccc(Cl)cc3)n2)nnn1-c1ccc(C(C)C)cc1` gave HCMV antiviral -78.8, Sm TGR block inactive, Tb PYK inh inactive and FMDV inh inactive.
For CCOc1ccc(C(=O)N2CCC(c3ccncc3)CC2)cc1 the results were HCMV antiviral inactive, Sm TGR block inactive, Tb PYK inh inactive and FMDV inh inactive.
Screening COC(=O)C1(C(C)=O)CC2=CC[C@@H]3C(=O)N(c4ccccc4)C(=O)[C@@H]3[C@@H]2Cc2ccccc2[C@@H]1C[N+](=O)[O-] (stereo partly specified) returned Giardia FBPA inh inactive.

Screening results as filed in PubChem BioAssay.
